This is an account of results in PubChem BioAssay.

The nature of experiment [1]: viability loss with induced miR-34 in A549 – imaging, A549 dox-inducible miR-34, nuclei and caspase counts, primary screen (AID 1347080). The following applies: A549 miR-34 inducible, Hoechst nuclei count, 48 h.
A short description of experiment [2]: MELAS cybrid and Rieske KO viability enhancers – cell-based, MELAS cybrids, Rieske KO mouse fibroblasts, CellTiter-Glo, primary screen (AID 1508586;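 active = mean z-score across replicates of 1.96 or higher in either the MELAS or the Rieske mutant cell line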;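 also: z relative to plate mean and SD of compound and empty wells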). The following applies: low glucose. On the technique in general: Cellular ATP, detected with luciferase, serves as a proxy for viable cell number.
[3] abbreviates: stronger effect = lower value, cell number ratio, induced over uninduced.
The mark [4] stands for this setting: measured here: relative caspase fold change +Dox/-Dox.
Where [5] appears, read: measured here: total cells with miR-34 induction, stronger effect = lower value.
The mark [6] stands for this setting: measured here: total cells without miR-34 induction.
Where [7] appears, read: MELAS cybrid survival, CellTiter-Glo 48 h, stronger effect = higher value.
[8] abbreviates: Rieske KO mouse fibroblast survival, CellTiter-Glo 72 h.

“And” between values parts separate entries of the source, which are not always exact repeats. Identical values can stand only once. The source made the active and inactive calls.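 The calls were made as follows, unless noted: active = compounds whose cell count with miR-34 switched on is under 0.7 times the count with it off; inactive = the rest.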
Also: test concentration not given here.

Take `Oc1c(Cl)cc(Cl)c(Cl)c1Cc1c(O)c(Cl)cc(Cl)c1Cl`: the fold change in experiment [1] (setting [3]) is 1.05 (inactive) and 0.85 (inactive); in experiment [1] (setting [4]) it was 2.17 and 2.72. In addition, the cell count in experiment [1] (setting [5]) is 2100 and 2440; in experiment [1] (setting [6]), 2010 and 2860. Moreover, the z-score in experiment [2] (setting [7]) was -0.483 (inactive); in experiment [2] (setting [8]), 0.0864.

`CCN(CC)CCNc1ccc(CO)c2sc3ccccc3c(=O)c12`: the fold change in experiment [1] (setting [3]) is 0.933 (inactive) and 0.872 (inactive); in experiment [1] (setting [4]), 1.29 and 1.89. For the same compound, the cell count in experiment [1] (setting [5]) was 3110 and 3390; in experiment [1] (setting [6]), 3340 and 3880. The results for the z-score in experiment [2] (setting [7]) and in experiment [2] (setting [8]) were 4.63 (active) and 0.873, respectively.

`Nc1ccc(C(=O)NCC(=O)O)cc1`: the fold change in experiment [1] (setting [3]) is 0.905 (inactive) and 0.867 (inactive) and 0.907 (inactive); in experiment [1] (setting [4]), 1.12 and 0.765 and 3.35. For the same compound, the cell count in experiment [1] (setting [5]) was 9600 and 8480 and 12000; in experiment [1] (setting [6]) it was 10600 and 9780 and 13300. Further, the z-score was -0.372 (inactive) and 0.514 (inactive) in experiment [2] (setting [7]); -0.0832 and -0.331 in experiment [2] (setting [8]).

In the case of `C[C@@](Cc1ccc(O)c(O)c1)(NN)C(=O)O`, the fold change in experiment [1] (setting [3]) is 0.855 (inactive) and 0.878 (inactive) and 0.94 (inactive); in experiment [1] (setting [4]) it was 1.15 and 0.758 and 1.14. In addition, the cell count was 8030 and 8200 and 9200 in experiment [1] (setting [5]); 9400 and 9340 and 9790 in experiment [1] (setting [6]). For the same compound, the z-score in experiment [2] (setting [7]) was -0.318 (inactive) and -0.0378 (inactive) and 0.282 (inactive); in experiment [2] (setting [8]), 0.573 and -0.159 and -0.894.

As for `CC(C)NCC(O)c1ccc2ccccc2c1` (centres undefined), the fold change in experiment [1] (setting [3]) is 0.951 (inactive) and 0.938 (inactive) and 0.885 (inactive); in experiment [1] (setting [4]), 0.594 and 1.29 and 1.16. For the same compound, the cell count in experiment [1] (setting [5]) is 8750 and 8620 and 9710; in experiment [1] (setting [6]), 9200 and 11000. The z-score in experiment [2] (setting [7]) is 0.654 (inactive) and -0.419 (inactive); in experiment [2] (setting [8]) it was -0.347 and -0.52.

With `CC(C)(C(=O)c1cccnc1)c1cccnc1`, the fold change in experiment [1] (setting [3]) is 0.962 (inactive) and 0.83 (inactive) and 0.921 (inactive); in experiment [1] (setting [4]), 1.43 and 1.26 and 2.87. Moreover, the cell count was 10400 and 8590 and 12100 in experiment [1] (setting [5]); 10800 and 10300 and 13100 in experiment [1] (setting [6]). Further, the z-score in experiment [2] (setting [7]) was 0.55 (inactive); in experiment [2] (setting [8]), 0.502.

As for `O=C(O)c1ccccc1C(=O)Nc1ccc(S(=O)(=O)Nc2nccs2)cc1`, the fold change is 0.914 (inactive) and 0.897 (inactive) in experiment [1] (setting [3]); 1.08 and 2.76 in experiment [1] (setting [4]). Further, the cell count in experiment [1] (setting [5]) is 8730 and 11300; in experiment [1] (setting [6]), 9550 and 12600. The values for the z-score in experiment [2] (setting [7]) and in experiment [2] (setting [8]) were 0.52 (inactive) and 0.0843, respectively.

Turning to `CCCCOc1cc(C(=O)NCCN(CC)CC)c2ccccc2n1`, the fold change in experiment [1] (setting [3]) is 0.83 (inactive) and 0.969 (inactive) and 0.813 (inactive); in experiment [1] (setting [4]) it was 0.865 and 0.646 and 1.83. Besides, the cell count in experiment [1] (setting [5]) is 7720 and 7790 and 10400; in experiment [1] (setting [6]) it was 9300 and 8040 and 12800. The z-score was -0.328 (inactive) and -0.63 (inactive) in experiment [2] (setting [7]); -0.208 and 0.449 in experiment [2] (setting [8]).

For the compound `Nc1nc2c(ncn2CCC(CO)CO)c(=O)[nH]1`, the fold change was 0.945 (inactive) and 0.956 (inactive) and 0.874 (inactive) in experiment [1] (setting [3]); 1.67 and 0.466 and 0.841 in experiment [1] (setting [4]). For the same compound, the cell count is 10200 and 9130 and 9970 in experiment [1] (setting [5]); 10800 and 9540 and 11400 in experiment [1] (setting [6]). In addition, the z-score in experiment [2] (setting [7]) is -0.249 (inactive) and -1.06 (inactive) and -0.78 (inactive); in experiment [2] (setting [8]), -0.179 and 0.138 and 0.0729.

`NC(N)=Nc1nc(CSCC/C(N)=N/S(N)(=O)=O)cs1`: the fold change in experiment [1] (setting [3]) was 0.977 (inactive) and 0.894 (inactive) and 0.942 (inactive); in experiment [1] (setting [4]), 1.04 and 0.96 and 0.999. The cell count in experiment [1] (setting [5]) is 10400 and 8060 and 10100; in experiment [1] (setting [6]), 10600 and 9010 and 10700. Further, the z-score in experiment [2] (setting [7]) was 0.33 (inactive) and 1.06 (inactive); in experiment [2] (setting [8]), 0.0847 and 0.907.

For the compound `NC(N)=NS(=O)(=O)c1ccc(N)cc1`, the fold change in experiment [1] (setting [3]) was 0.891 (inactive) and 0.893 (inactive) and 0.92 (inactive); in experiment [1] (setting [4]), 1.33 and 1.72 and 4.63. Besides, the cell count is 7720 and 8610 and 11300 in experiment [1] (setting [5]); 8670 and 9630 and 12200 in experiment [1] (setting [6]). The z-score in experiment [2] (setting [7]) was -0.23 (inactive) and -0.511 (inactive); in experiment [2] (setting [8]), -0.172 and -0.306.

Take `CN(C/C=C/C#CC(C)(C)C)Cc1cccc2ccccc12`: the fold change in experiment [1] (setting [3]) is 0.935 (inactive) and 0.938 (inactive); in experiment [1] (setting [4]), 4.07 and 1.16. Besides, the cell count is 11600 and 9190 in experiment [1] (setting [5]); 12400 and 9800 in experiment [1] (setting [6]). Further, the z-score in experiment [2] (setting [7]) is 0.287 (inactive) and -0.488 (inactive); in experiment [2] (setting [8]) it was -0.0957 and -0.937.

On to `COc1cc2c(cc1OC)C(=O)C(CC1CCN(Cc3ccccc3)CC1)C2` (centres undefined), for which the fold change in experiment [1] (setting [3]) was 0.863 (inactive) and 0.884 (inactive); in experiment [1] (setting [4]), 1.25 and 2.01. Further, the cell count in experiment [1] (setting [5]) is 8000 and 11200; in experiment [1] (setting [6]), 9270 and 12700. Moreover, the values for the z-score in experiment [2] (setting [7]) and in experiment [2] (setting [8]) were 1.84 (inactive) and 0.641, respectively.

Take `Cc1cc(=O)n(-c2ccccc2)n1C`: the fold change in experiment [1] (setting [3]) is 0.939 (inactive) and 0.859 (inactive) and 0.88 (inactive); in experiment [1] (setting [4]), 0.938 and 0.796 and 1.12. For the same compound, the cell count was 8700 and 7960 and 10700 in experiment [1] (setting [5]); 9270 and 12100 in experiment [1] (setting [6]). In addition, the z-score in experiment [2] (setting [7]) was -0.258 (inactive) and 0.556 (inactive); in experiment [2] (setting [8]) it was -0.2 and -0.0597.

For the compound `CN1CCN(C2=Nc3cc(F)ccc3Cc3ccccc32)CC1`, the fold change in experiment [1] (setting [3]) was 0.822 (inactive) and 0.853 (inactive); in experiment [1] (setting [4]), 1.3 and 0.98. Further, the cell count was 5980 and 8510 in experiment [1] (setting [5]); 7280 and 9980 in experiment [1] (setting [6]). Further, the z-score in experiment [2] (setting [7]) was -0.621 (inactive); in experiment [2] (setting [8]) it was 0.127.

On to `Cc1c(N(C)CS(=O)(=O)O)c(=O)n(-c2ccccc2)n1C`, for which the fold change in experiment [1] (setting [3]) is 0.886 (inactive) and 0.92 (inactive); in experiment [1] (setting [4]), 1.09 and 6.36. The cell count in experiment [1] (setting [5]) is 8550 and 11500; in experiment [1] (setting [6]) it was 9640 and 12500. For the same compound, the z-score is -1.12 (inactive) in experiment [2] (setting [7]) and -0.298 in experiment [2] (setting [8]).

For the compound `C[C@@H]1C[C@H]2[C@@H]3C[C@H](F)C4=CC(=O)C=C[C@]4(C)[C@@]3(F)[C@@H](O)C[C@]2(C)[C@@]1(O)C(=O)CO`, the fold change in experiment [1] (setting [3]) is 0.863 (inactive); in experiment [1] (setting [4]), 1.53. For the same compound, the cell count in experiment [1] (setting [5]) was 6000; in experiment [1] (setting [6]), 6940. The z-score in experiment [2] (setting [7]) was 0.578 (inactive); in experiment [2] (setting [8]) it was 0.936.

Take `Cc1[nH]cnc1CN1CCc2c(c3ccccc3n2C)C1=O`: the fold change was 0.98 (inactive) in experiment [1] (setting [3]) and 1.07 in experiment [1] (setting [4]). In addition, the figures for the cell count in experiment [1] (setting [5]) and in experiment [1] (setting [6]) were 9740 and 9940, respectively. For the same compound, the z-score is 0.685 (inactive) in experiment [2] (setting [7]) and 0.531 in experiment [2] (setting [8]).

With `CC(Cc1cccc(C(F)(F)F)c1)NCCOC(=O)c1ccccc1` (centres undefined), the fold change is 0.816 (inactive) in experiment [1] (setting [3]) and 1.56 in experiment [1] (setting [4]). The cell count in experiment [1] (setting [5]) worked out at 8560; in experiment [1] (setting [6]), 10500. Further, the z-score in experiment [2] (setting [7]) was 0.63 (inactive); in experiment [2] (setting [8]), 0.0603.
